A selection: hits, their analogues and other compounds. The true share with any hit is near 6.5%.
HT1080NT lethal: kills 2HG-producing HT-1080-NT fibrosarcoma cells | HT-1080-NT fibrosarcoma viability, CellTiter-Glo ATP luminescence, 48 h | Potency, µM (doses to about 46.1 µM), for the others: at the top dose activity, negative = less viability, actives largely listed as cytotoxic | 360,000 tested, 1.6% active;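 further: NT is the 2HG producing partner of a matched IDH1 knockdown line; potency means the concentration at half of the fitted maximal effect; 0% = DMSO-treated cells and -100% = media-only wells without cells; nearly all actives have a fitted effect of over 55% in size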
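HT-1080-NT fibrosarcoma cells (2HG-overproducing), 750 cells/well in RPMI with 5% FBS, dosed after 2 h and incubated 48 h at 37C. CellTiter-Glo luminescence normalized to DMSO and no-cell wells; concentration-response curves fitted and classed.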
IL-1B inflam inh: inhibitors of inflammasome signaling (IL-1 beta secretion); THP-1 LPS/ATP IL-1B secretion, AlphaLISA, 16 h; active compounds read low; activity change, % at 57.5 µM; 360,000 tested, 4.7% active; AID 743279; in the data active means activity change below about -50%; inconclusive means mostly about -30% to -49%; further: on the % scale 0 is the no-effect control and ±100 the full control effect
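THP-1 cells pretreated 1 hr with compounds (up to 57.5 uM final), then stimulated with LPS (250 ng/mL final) plus ATP (1.25 mM final); secreted IL-1B measured by AlphaLISA after 16 hr, decreased signal indicating inhibition.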
HT1080 IDH1KD tx: kills HT-1080 cells with IDH1 knockdown. HT-1080 IDH1 knockdown viability, ATP luminescence, 48 h. Potency, µM (titrated, usually from 46.1 µM), for the others: at the highest dose activity, negative = toxicity, usual class: cytotoxic. 360,000 tested, 2% active;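 further: potency means the concentration at half of the fitted maximal effect; 0% = DMSO wells and -100% = cell-free medium wells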
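% activity derives from luminescence (CellTiter-Glo), normalised to DMSO and no-cell wells. HT-1080-IDH1KD cells, 750/well, had 48 h compound exposure at 37 °C.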
HepG2 tox: kills HepG2 cells in TGF-b inhibitor counter-screen. HepG2 CAGA-GFP viability, ATP luminescence, 18 h. Potency, µM (top dose mostly 46.1 µM), for the others: at the top dose activity change, negative = cytotoxicity, most hits filed as cytotoxic. 410,000 tested, 0.76% active; further: potency means the concentration at half of the fitted maximal effect
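CellTiter-Glo luminescence gave cytotoxicity after 18 hours at 37 degrees C. The cells were HepG2 CAGA-GFP in 1% FBS DMEM, stimulated with 500 pg/mL TGF-beta after compound addition. %Activity was normalised to no-cell wells (complete cell-killing) and DMSO (no toxicity), and curves were fitted and classified.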
Giardia kill: kills Giardia lamblia | Giardia lamblia trophozoite viability | activity change, % at 7.66 µM, hits read low | AID 540267 | 340,000 tested, 0.15% active; in the data active means activity change below about -80%; inconclusive means between about -30% and that limit;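 further: parasites exposed to compound for two days anaerobically before the ATP read; on the % scale 0 is the no-effect control and ±100 the full control effect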
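Trophozoites 100 cells/well + cpd; 48 hrs, 37 deg C, anaerobic. ATPLite 1-Step added, 15-30 min RT, luminescence read (ATP-based viability).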
TGFb inhibitor: inhibitors of TGF-b signaling; AID 588855; Potency, µM (doses to about 46.1 µM), inactives show top-dose activity, negative = inhibition, actives largely listed as inhibitors; 410,000 tested, 1.2% active; HepG2 CAGA-GFP TGF-b/SMAD3 reporter, GFP fluorescence, 18 h; TGF-beta stimulated, 500 pg/mL final; further: potency means the concentration at half of the fitted maximal effect; on the % scale 0 is the no-effect control and ±100 the full control effect; nearly all actives have a fitted effect of over 65% in size
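Per well, imaged GFP fluorescence of HEPG2 CAGA-GFP cells gives the signal; cells get compound, then TGF-beta (500 pg/mL final), 18 h at 37 degrees C; %Activity versus -TGF-beta and +DMSO controls.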
Numbers without * were called inactive; [ ] = remark or other dose. Unless noted, the call rests on the fitted dose curve; in most records, active means well fitted curve in the direction sought with a large enough effect; inconclusive means small, poorly fitted or top-dose-only effect, or another doubt; inactive means no such curve, though single readings can be large; an effect the other way counts as inactive or inconclusive.

What do the screens show for `C[C@]12C=CC(=O)C=C1CC[C@@H]1[C@@H]2[C@@H](O)C[C@@]2(C)[C@H]1CC[C@]2(O)C(=O)COC(=O)CCC(=O)O`?
HT1080NT lethal: inconclusive; IL-1B inflam inh: inconclusive; HT1080 IDH1KD tx: inconclusive; HepG2 tox: -8.0%; Giardia kill: 6.6; TGFb inhibitor: 5.7%

How did CCNc1nc(N)c(C(=C(C#N)C#N)c2ccccc2)s1 do in these assays?
HT1080NT lethal: -15.1%; IL-1B inflam inh: -74.7*; HT1080 IDH1KD tx: -23.5%; HepG2 tox: -39.1%; Giardia kill: -7.0; TGFb inhibitor: inconclusive

What do the screens show for `c1ccc(CCSc2nccn2-c2ccccc2)cc1`?
HT1080NT lethal: 13.0%; IL-1B inflam inh: -5.7; HT1080 IDH1KD tx: 5.4%; HepG2 tox: -0.3%; Giardia kill: 3.9; TGFb inhibitor: 2.9%

How did O=Nc1c(O)[nH]c2ccc(Cl)cc12 do in these assays?
HT1080NT lethal: -9.4%; IL-1B inflam inh: -71.6*; HT1080 IDH1KD tx: -12.3%; HepG2 tox: -17.6%; Giardia kill: 4.5; TGFb inhibitor: -9.2%

Results for Nc1c(C(=O)NCC2CCCO2)sc2nc3c(c(-c4ccco4)c12)CC/C3=C\c1ccco1 (stereo unspecified) ?
HT1080NT lethal: -1.9%; IL-1B inflam inh: -3.7; HT1080 IDH1KD tx: 0.2%; HepG2 tox: 5.6%; Giardia kill: 2.5; TGFb inhibitor: 17.8µM*

What do the screens show for `COc1cccc(CN(C(=O)/C=C/c2ccc(Cl)cc2)C2CCS(=O)(=O)C2)c1` (stereo unspecified)?
HT1080NT lethal: -1.4%; IL-1B inflam inh: -57.6*; HT1080 IDH1KD tx: -17.2%; HepG2 tox: -25.9%; Giardia kill: 24.6; TGFb inhibitor: -23.0%

What do the screens show for `CC(C)=CCc1c2c(c(O)c3c(=O)c4c(oc13)-c1cc(O)c(O)cc1OC4C=C(C)C)C=CC(C)(C)O2` (stereo unspecified)?
HT1080NT lethal: 0.4%; IL-1B inflam inh: 1.8; HT1080 IDH1KD tx: 0.0%; HepG2 tox: -20.1%; Giardia kill: -16.1; TGFb inhibitor: 15.9%

How did O=C(Nc1nnc(C2=COCCO2)o1)c1ccc(Cc2ccccc2)cc1 do in these assays?
HT1080NT lethal: -10.4%; IL-1B inflam inh: -0.6; HT1080 IDH1KD tx: -18.4%; HepG2 tox: -23.6%; Giardia kill: 17.5; TGFb inhibitor: 21.4%

What do the screens show for `Cn1c(SCC(=O)N2CCc3ccccc3C2)nnc1-c1ccncc1`?
HT1080NT lethal: 0.6%; IL-1B inflam inh: 23.4; HT1080 IDH1KD tx: 0.0%; HepG2 tox: -1.1%; Giardia kill: -13.9; TGFb inhibitor: -15.3%

What do the screens show for `CCOc1ccccc1NC(=O)c1nc(S(=O)(=O)Cc2ccccc2F)ncc1Cl`?
HepG2 tox: -17.5%; TGFb inhibitor: inconclusive

What do the screens show for `Cc1ccc(C2=NOC(C)(c3sc(-c4ccc(Cl)cc4)nc3C)C2)cc1` (stereo unspecified)?
HT1080NT lethal: 20.7%; IL-1B inflam inh: -23.5; HT1080 IDH1KD tx: 11.9%; HepG2 tox: -21.7%; Giardia kill: -13.2; TGFb inhibitor: -48.4%

Results for CCN1CCCC1CNC(=O)c1ccc2c(c1)NC(=O)/C(=C\c1ccc(C)cc1)S2 (stereo unspecified) ?
HT1080NT lethal: inconclusive; IL-1B inflam inh: -15.3; HT1080 IDH1KD tx: 0.0%; HepG2 tox: 15.8µM*; Giardia kill: -5.7; TGFb inhibitor: inconclusive

Results for O=C(CSC1=NCCS1)N1CCc2ccccc21 ?
HT1080NT lethal: 12.2%; IL-1B inflam inh: -9.3; HT1080 IDH1KD tx: 7.6%; HepG2 tox: -0.5%; Giardia kill: -6.5; TGFb inhibitor: -1.7%

What do the screens show for `COc1cc(/C=N/Nc2nn3cnnc3c3ccccc23)ccc1O`?
HT1080NT lethal: inconclusive; IL-1B inflam inh: -1.1; HT1080 IDH1KD tx: 5.62µM*; HepG2 tox: -33.2%; Giardia kill: 12.7; TGFb inhibitor: 1.4%

Results for CC(C)Oc1ccc(C(CCNCc2ccc(O)cc2)c2ccccc2)cc1 (stereo unspecified) ?
HT1080NT lethal: inconclusive; IL-1B inflam inh: -91.3*; HT1080 IDH1KD tx: inconclusive; HepG2 tox: -91.9%; Giardia kill: 9.8; TGFb inhibitor: 14.1µM*

Assay outcomes deposited in PubChem by National Center for Advancing Translational Sciences (NCATS).
